Experimental data as given in PMC7862700, “An all-to-all approach to the identification of sequence-specific readers for epigenetic DNA modifications on cytosine”.

Legend:
Assay in all cases: DAPPL (digital affinity profiling via proximity ligation, sequencing); 10 mM Tris-HCl pH 7.5, 50 mM NaCl, 1 mM DTT, 4% glycerol, room temperature, 30 min; GST-TFs on glutathione beads, 16-mer random dsDNA library, 0.1% formaldehyde crosslink after washing; high values mean tight binding
FLI1 = biological target: T1, FLI1 (Homo sapiens, UniProt Q01543 1-452); details: protein: recombinant; tags: N-terminal GST; dsDNA, one strand shown
T1 sequence: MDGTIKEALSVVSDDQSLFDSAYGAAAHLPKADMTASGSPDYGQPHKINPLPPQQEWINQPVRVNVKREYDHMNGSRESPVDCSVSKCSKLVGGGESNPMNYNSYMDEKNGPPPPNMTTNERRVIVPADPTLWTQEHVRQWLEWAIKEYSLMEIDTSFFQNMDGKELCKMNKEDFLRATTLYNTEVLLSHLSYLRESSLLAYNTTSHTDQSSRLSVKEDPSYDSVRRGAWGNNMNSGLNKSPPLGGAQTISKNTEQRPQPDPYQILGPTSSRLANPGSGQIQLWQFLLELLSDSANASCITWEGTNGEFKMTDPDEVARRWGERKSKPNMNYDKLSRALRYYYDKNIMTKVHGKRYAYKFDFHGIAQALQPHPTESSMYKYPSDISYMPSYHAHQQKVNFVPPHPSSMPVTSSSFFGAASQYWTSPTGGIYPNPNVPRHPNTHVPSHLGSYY
Procedure, shortened: (§1)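 Binding signal is defined as a hexamer's read frequency for one factor over its frequency for the tag-only sample. To obtain reads, GST-fused human transcription factors were expressed in yeast, captured on glutathione beads, barcoded with DNA and pooled with that sample. Pools met 200 nmole of a 16-mer random double-stranded DNA library in Tris/NaCl/DTT/glycerol buffer for 30 min at room temperature before washing, 0.1% formaldehyde crosslinking, proximity ligation (BsaI/T4 ligase, 1 h, 37 °C), PCR and Illumina NextSeq500 sequencing.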

ELK1 = biological target: T2, ELK1 (Homo sapiens, UniProt P19419 1-428); details: protein: recombinant; tags: N-terminal GST; dsDNA, one strand shown
T2 sequence: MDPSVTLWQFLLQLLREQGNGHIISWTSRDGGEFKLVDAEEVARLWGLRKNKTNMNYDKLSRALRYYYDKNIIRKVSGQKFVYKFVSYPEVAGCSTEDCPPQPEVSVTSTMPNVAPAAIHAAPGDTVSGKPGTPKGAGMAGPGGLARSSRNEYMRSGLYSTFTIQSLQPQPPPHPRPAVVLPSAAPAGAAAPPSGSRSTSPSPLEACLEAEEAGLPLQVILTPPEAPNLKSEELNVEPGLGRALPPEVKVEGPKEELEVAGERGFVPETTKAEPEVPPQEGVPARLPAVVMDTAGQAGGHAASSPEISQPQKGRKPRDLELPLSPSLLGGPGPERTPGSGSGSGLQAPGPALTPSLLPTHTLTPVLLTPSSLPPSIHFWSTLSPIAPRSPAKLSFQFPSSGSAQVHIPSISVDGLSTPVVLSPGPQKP
Procedure, shortened: as §1

GABPA = biological target: T3, GABPA (Homo sapiens, UniProt Q06546 1-454); details: protein: recombinant; tags: N-terminal GST; dsDNA, one strand shown
T3 sequence: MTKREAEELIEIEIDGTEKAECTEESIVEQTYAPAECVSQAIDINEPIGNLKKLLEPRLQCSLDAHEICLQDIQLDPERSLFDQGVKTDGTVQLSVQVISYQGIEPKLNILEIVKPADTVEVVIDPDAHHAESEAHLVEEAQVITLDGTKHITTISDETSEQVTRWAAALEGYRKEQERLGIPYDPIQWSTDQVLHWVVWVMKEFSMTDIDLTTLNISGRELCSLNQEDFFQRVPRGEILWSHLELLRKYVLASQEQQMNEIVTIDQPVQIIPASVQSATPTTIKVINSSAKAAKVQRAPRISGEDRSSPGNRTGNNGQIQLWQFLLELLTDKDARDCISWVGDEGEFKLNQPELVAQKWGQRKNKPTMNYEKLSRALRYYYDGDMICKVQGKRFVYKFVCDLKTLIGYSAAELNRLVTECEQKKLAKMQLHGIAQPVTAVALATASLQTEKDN
Procedure, shortened: as §1

ERG = biological target: T4, ERG (Homo sapiens, UniProt P11308 1-479); details: protein: recombinant; tags: N-terminal GST; dsDNA, one strand shown
T4 sequence: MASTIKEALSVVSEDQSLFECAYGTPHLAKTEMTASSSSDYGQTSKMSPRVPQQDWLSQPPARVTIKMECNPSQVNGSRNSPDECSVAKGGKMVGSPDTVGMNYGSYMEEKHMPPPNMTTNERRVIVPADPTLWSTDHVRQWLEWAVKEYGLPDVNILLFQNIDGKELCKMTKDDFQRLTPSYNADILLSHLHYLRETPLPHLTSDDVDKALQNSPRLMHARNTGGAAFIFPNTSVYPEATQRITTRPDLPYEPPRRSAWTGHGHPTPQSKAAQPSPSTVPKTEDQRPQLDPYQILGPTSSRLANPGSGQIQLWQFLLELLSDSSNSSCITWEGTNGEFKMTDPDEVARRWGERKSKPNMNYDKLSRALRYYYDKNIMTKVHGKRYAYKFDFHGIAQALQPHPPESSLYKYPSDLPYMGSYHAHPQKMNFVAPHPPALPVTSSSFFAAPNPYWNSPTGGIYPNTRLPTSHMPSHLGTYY
Procedure, shortened: as §1

ELF1 = ELF1 (Homo sapiens, UniProt P32519 1-619); details: protein: recombinant; tags: N-terminal GST; dsDNA, one strand shown
Procedure, shortened: as §1

SPI1 = SPI1 (Homo sapiens, UniProt P17947 1-270); details: protein: recombinant; tags: N-terminal GST; dsDNA, one strand shown
Procedure, shortened: as §1

SPIB = SPIB (Homo sapiens, UniProt Q01892 1-262); details: protein: recombinant; tags: N-terminal GST; dsDNA, one strand shown
Procedure, shortened: as §1

FEV = biological target: T5, FEV (Homo sapiens, UniProt Q99581 1-238); details: protein: recombinant; tags: N-terminal GST; dsDNA, one strand shown
T5 sequence: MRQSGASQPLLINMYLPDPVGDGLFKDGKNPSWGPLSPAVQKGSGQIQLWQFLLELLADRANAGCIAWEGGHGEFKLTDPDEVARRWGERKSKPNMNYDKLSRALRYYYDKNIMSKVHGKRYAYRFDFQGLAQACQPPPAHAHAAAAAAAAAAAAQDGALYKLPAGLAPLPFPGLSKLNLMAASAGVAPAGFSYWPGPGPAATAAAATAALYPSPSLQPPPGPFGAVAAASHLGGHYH
Procedure, shortened: as §1

ETV5 = ETV5 (Homo sapiens, UniProt P41161 1-510); details: protein: recombinant; tags: N-terminal GST; dsDNA, one strand shown
Procedure, shortened: as §1

HSF1 = HSF1 (Homo sapiens, UniProt Q00613 1-529); details: protein: recombinant; tags: N-terminal GST; chain copies: 3; dsDNA, one strand shown
Procedure, shortened: as §1

SPIC = biological target: T6, SPIC (Homo sapiens, UniProt Q8N5J4 1-248); details: protein: recombinant; tags: N-terminal GST; dsDNA, one strand shown
T6 sequence: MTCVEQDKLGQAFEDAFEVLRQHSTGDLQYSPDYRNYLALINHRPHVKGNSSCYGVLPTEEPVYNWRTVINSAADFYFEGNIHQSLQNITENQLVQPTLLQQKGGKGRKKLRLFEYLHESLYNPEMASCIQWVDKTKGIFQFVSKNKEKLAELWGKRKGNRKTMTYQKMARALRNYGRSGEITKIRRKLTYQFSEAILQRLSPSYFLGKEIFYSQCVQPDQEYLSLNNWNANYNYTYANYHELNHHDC
Procedure, shortened: as §1

ELF4 = ELF4 (Homo sapiens, UniProt Q99607 1-663); details: protein: recombinant; tags: N-terminal GST; dsDNA, one strand shown
Procedure, shortened: as §1

ELK4 = biological target: T7, ELK4 (Homo sapiens, UniProt P28324-2 1-405); details: protein: recombinant; tags: N-terminal GST; dsDNA, one strand shown
T7 sequence: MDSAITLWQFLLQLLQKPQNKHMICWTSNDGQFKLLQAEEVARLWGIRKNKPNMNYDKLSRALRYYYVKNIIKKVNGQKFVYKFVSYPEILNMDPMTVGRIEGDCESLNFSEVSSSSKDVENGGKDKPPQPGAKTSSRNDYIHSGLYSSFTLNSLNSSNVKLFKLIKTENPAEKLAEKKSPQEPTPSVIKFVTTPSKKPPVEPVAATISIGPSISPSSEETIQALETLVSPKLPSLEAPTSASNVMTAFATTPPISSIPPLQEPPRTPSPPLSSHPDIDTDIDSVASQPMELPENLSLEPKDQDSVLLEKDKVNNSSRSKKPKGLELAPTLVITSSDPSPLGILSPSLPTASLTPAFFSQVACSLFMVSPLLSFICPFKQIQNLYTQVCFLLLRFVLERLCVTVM
Procedure, shortened: as §1

ETV2 = biological target: T8, ETV2 (Homo sapiens, UniProt O00321 1-342); details: protein: recombinant; tags: N-terminal GST; dsDNA, one strand shown
T8 sequence: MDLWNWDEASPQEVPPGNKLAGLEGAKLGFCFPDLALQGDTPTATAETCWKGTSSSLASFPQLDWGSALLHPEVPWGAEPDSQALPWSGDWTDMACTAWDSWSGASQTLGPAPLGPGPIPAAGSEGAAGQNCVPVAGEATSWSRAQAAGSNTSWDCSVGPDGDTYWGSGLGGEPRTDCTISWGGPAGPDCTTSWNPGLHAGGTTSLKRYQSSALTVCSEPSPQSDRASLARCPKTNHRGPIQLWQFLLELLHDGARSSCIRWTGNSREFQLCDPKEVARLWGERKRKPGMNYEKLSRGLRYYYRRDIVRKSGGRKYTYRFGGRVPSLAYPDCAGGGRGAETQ
Procedure, shortened: as §1

ELF3 = biological target: T9, ELF3 (Homo sapiens, UniProt P78545 1-371); details: protein: recombinant; tags: N-terminal GST; dsDNA, one strand shown
T9 sequence: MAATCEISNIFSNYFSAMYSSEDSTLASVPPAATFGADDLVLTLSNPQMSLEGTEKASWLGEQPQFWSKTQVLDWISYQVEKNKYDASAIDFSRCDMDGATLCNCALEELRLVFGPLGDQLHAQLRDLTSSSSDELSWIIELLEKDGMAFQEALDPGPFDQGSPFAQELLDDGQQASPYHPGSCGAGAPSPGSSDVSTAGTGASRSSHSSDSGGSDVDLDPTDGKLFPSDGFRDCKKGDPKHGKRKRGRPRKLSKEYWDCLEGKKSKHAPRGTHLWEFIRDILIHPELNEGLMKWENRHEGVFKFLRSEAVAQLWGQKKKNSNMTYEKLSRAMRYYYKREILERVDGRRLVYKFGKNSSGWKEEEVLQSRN
Procedure, shortened: as §1

ETV1 = ETV1 (Homo sapiens, UniProt P50549 1-477); details: protein: recombinant; tags: N-terminal GST; dsDNA, one strand shown
Procedure, shortened: as §1

SPIB, sequence (Q01892 whole entry): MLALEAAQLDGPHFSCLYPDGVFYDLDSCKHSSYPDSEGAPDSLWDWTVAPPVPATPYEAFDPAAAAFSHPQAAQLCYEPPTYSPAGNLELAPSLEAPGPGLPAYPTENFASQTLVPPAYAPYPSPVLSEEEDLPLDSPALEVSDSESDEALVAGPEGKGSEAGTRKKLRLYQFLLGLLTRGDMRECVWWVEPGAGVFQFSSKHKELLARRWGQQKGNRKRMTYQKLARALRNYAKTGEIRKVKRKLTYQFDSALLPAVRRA
ETV1, sequence (P50549 whole entry): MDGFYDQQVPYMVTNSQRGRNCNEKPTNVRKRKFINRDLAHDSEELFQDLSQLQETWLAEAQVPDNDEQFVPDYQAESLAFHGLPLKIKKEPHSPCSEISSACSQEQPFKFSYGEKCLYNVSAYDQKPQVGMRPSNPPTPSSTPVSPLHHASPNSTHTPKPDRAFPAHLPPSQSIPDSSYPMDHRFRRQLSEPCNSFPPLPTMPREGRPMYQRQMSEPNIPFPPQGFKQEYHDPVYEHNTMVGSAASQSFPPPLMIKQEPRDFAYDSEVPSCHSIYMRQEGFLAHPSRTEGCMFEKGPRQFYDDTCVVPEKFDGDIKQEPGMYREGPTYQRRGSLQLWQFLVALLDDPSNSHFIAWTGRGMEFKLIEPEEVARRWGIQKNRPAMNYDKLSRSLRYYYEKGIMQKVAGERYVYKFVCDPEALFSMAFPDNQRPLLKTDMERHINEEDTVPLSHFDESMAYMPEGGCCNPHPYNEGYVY
ETV5, sequence (P41161 whole entry): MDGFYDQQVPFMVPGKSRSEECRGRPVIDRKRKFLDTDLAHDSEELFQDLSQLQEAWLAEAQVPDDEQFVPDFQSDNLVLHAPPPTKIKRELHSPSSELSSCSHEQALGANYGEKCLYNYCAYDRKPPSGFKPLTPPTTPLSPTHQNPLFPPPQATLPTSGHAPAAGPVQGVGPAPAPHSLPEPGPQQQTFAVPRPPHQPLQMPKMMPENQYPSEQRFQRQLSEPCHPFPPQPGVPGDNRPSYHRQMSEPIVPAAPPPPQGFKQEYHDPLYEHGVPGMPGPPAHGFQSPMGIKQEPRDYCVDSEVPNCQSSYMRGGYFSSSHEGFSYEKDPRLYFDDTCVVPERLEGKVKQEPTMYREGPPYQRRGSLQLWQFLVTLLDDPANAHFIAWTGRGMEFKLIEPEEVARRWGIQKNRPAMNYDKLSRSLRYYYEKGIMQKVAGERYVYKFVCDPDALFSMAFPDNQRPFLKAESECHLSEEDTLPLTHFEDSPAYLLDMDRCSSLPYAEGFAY
HSF1, sequence (Q00613 whole entry): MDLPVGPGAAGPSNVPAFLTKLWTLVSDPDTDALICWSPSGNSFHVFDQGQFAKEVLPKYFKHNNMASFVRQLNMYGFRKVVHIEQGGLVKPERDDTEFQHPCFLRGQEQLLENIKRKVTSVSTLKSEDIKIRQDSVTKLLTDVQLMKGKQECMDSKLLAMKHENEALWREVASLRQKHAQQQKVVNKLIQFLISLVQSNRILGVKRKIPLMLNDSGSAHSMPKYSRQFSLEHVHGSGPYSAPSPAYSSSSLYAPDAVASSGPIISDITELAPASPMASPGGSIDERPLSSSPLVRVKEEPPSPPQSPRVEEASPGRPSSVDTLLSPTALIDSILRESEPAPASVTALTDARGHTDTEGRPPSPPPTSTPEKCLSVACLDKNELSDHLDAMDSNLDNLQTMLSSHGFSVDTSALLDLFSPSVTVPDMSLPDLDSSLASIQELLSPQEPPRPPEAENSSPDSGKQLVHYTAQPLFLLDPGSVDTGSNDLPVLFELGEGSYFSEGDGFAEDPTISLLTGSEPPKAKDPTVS
ELF1, sequence (P32519 whole entry): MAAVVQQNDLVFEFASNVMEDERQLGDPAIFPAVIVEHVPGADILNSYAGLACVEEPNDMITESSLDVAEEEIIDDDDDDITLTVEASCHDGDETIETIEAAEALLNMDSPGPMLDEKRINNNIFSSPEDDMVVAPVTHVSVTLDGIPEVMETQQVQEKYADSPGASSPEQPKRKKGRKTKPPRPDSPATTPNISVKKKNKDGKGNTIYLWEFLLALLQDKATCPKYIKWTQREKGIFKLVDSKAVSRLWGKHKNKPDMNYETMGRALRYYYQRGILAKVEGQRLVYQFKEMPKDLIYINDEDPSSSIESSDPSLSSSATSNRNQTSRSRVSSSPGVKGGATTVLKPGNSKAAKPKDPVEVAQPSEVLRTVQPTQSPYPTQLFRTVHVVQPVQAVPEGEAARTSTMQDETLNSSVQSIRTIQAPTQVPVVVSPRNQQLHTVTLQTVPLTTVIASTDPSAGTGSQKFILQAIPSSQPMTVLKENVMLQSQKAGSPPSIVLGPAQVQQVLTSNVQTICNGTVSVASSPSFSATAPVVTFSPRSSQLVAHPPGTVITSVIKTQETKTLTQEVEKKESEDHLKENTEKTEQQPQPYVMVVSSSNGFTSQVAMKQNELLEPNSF
ELF4, sequence (Q99607 whole entry): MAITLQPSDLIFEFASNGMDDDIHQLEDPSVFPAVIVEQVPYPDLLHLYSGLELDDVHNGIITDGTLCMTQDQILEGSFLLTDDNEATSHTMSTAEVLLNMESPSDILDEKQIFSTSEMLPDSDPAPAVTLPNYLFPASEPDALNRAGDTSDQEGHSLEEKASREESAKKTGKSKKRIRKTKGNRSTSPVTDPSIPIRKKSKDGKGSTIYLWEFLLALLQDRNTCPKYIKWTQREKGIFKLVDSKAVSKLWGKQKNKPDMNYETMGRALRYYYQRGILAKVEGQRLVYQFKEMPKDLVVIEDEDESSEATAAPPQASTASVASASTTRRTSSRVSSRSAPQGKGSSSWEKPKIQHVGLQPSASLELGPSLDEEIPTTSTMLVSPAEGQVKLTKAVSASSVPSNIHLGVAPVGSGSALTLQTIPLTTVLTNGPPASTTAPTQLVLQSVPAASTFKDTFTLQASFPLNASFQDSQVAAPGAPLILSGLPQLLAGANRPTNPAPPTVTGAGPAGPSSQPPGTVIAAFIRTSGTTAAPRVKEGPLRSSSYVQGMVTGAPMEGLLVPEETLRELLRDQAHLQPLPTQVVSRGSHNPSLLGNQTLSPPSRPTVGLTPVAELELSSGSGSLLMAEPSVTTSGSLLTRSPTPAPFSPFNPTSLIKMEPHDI

CCTGGG
binding signal (FLI1): 1.16 fold enrichment (6-mer frequency, TF over GST control)
binding signal (ELK1): 1.18 fold enrichment (6-mer frequency, TF over GST control)
binding signal (GABPA): 1.15 fold enrichment (6-mer frequency, TF over GST control)
binding signal (ERG): 1.16 fold enrichment (6-mer frequency, TF over GST control)
binding signal (ELF1): 1.18 fold enrichment (6-mer frequency, TF over GST control)
binding signal (SPI1): 1.11 fold enrichment (6-mer frequency, TF over GST control)
binding signal (SPIB): 1.08 fold enrichment (6-mer frequency, TF over GST control)
binding signal (FEV): 1.05 fold enrichment (6-mer frequency, TF over GST control)
binding signal (ETV5): 1.05 fold enrichment (6-mer frequency, TF over GST control)
binding signal (HSF1): 1.01 fold enrichment (6-mer frequency, TF over GST control)
binding signal (SPIC): 1.05 fold enrichment (6-mer frequency, TF over GST control)
binding signal (ELF4): 1.09 fold enrichment (6-mer frequency, TF over GST control)
binding signal (ELK4): 1.08 fold enrichment (6-mer frequency, TF over GST control)
binding signal (ETV2): 1.29 fold enrichment (6-mer frequency, TF over GST control)
binding signal (ELF3): 1.06 fold enrichment (6-mer frequency, TF over GST control)
binding signal (ETV1): 1.16 fold enrichment (6-mer frequency, TF over GST control)
